These results are taken from PubChem BioAssay AID2283149 (EPA ToxCast).

Results filed as inconclusive are left out. Activity calls are given as the source filed them. Rule for the calls: active = hit-call score of the fitted dose curve at least 0.9, where 1 is the maximum; inconclusive = response in the unintended direction; inactive = score below 0.9.

The assay deals with human Casein Kinase 1-alpha (CK1a), CSNK1A1 (gene 1452) (UniProt P48729). Kind of assay: NVS_ENZ_hCK1a: NovaScreen (NVS) Enzymatic Assay for human Casein Kinase 1-alpha (CK1a). On the procedure: NVS_ENZ_hCK1a is a biochemical, single-readout assay that uses extracted gene-proteins in a cell-free assay. Measurements were taken 1 hour after chemical dosing in a 384-well plate.NVS_ENZ_hCK1a is one of one assay component(s) measured or calculated from the NVS_ENZ_hCK1a assay. It is designed to make measurements of enzyme activity, a form of enzyme reporter, as detected with fluorescence intensity signals by Fluorescence and electrophoretic mobility shift technology.Data from the assay component NVS_ENZ_hCK1a was analyzed into 1 assay endpoint. This assay endpoint, NVS_ENZ_hCK1a, was analyzed in the positive analysis fitting direction relative to DMSO as the negative control and baseline of activity. Using a type of enzyme reporter, loss-of-signal activity can be used to understand changes in the enzymatic activity as they relate to the gene CSNK1A1. Furthermore, this assay endpoint can be referred to as a primary readout, because this assay has produced multiple assay endpoints where this one serves a enzymatic activity function. To generalize the intended target to other relatable targets, this assay endpoint is annotated to the kinase intended target family, where the subfamily is serine/threonine kinase.
Chain of human Casein Kinase 1-alpha (CK1a), CSNK1A1 (gene 1452) (P48729 whole entry, looked up): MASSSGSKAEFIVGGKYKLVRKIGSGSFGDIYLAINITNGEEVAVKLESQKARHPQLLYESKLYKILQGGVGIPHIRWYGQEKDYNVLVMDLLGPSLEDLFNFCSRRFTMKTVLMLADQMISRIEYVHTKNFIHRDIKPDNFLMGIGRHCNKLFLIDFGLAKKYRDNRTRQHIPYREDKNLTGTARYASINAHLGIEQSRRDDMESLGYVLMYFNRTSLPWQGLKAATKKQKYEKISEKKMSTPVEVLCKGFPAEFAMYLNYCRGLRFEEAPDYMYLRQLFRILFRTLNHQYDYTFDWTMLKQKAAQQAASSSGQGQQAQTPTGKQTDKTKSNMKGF
Binding assays used specific radioligands (tritiated, iodinated) with non-radioactive competitive displacement ligands in agonist or antagonist protocols (as indicated) and various reference compounds and inhibitors to titrate specific binding to receptors and transporters. Most enzyme assays (CYPs, kinases, phosphatases, proteases, HDACs) used recombinant protein and specific substrates (fluorescence mostly, some colorimetric and radioactive) and inhibitors, followed by a biochemical separation of substrate and product. All assays for the biochemical HTS were initially run in duplicate at a single concentration (10 uM for CYP450 assays and 25 uM for all others). Assay-chemical combinations meeting a pre-defined threshold (e.g., 30% inhibition and other criteria defined below) were then run in singleton concentration-response format with maximum concentration of 20 uM for CYPs and 50 uM for all others. Each assay was run with positive and negative controls, and concurrent controls on every plate. The follow-up (secondary) screen tested active chemical-pairs in concentration series, as well as a few additional assays not tested in the primary screen, some selected negative inactives, and several cases re-run in the concentration series for confirmatory purposes.
`CO/C=C(/C(=O)OC)c1ccccc1Oc1cc(Oc2ccccc2C#N)ncn1`: the outcome was inactive.
For the compound `O=S(=O)(O)C(F)(F)C(F)(F)C(F)(F)C(F)(F)C(F)(F)C(F)(F)C(F)(F)C(F)(F)F`, the half-maximal activity concentration (AC50) (as a rule, the midpoint of the concentration-response curve, whichever way the signal moves) was 21.1 µM (active).
The same measure, in the same setting: the value for `CN(C)[C@@H]1C(=O)C(C(N)=O)=C(O)[C@@]2(O)C(=O)C3=C(O)c4c(O)cccc4[C@@](C)(O)[C@H]3[C@H](O)[C@@H]12` was 36.4 µM (active).
Turning to `O=C(Nc1ccc([N+](=O)[O-])cc1Cl)c1cc(Cl)ccc1O`, the compound was called inactive.
Take `N#CSCSC#N`: the compound was called inactive.
Turning to `S=C([S-])NCCNC(=S)[S-].[Mn+2]`, the AC50 is 19.4 µM (active).
Turning to `Nc1nc(N)nc(NC2CC2)n1`, the call was inactive.
With `S=C(S)NCCNC(=S)S.[Mn+2].[S-]C([S-])=NCCN=C([S-])[S-].[Zn+2]`, the half-maximal activity concentration (AC50) was 9.19 µM (active).
The same measure, in the same setting: the value for `O=C(O)C1(C(=O)Nc2ccc(Cl)cc2Cl)CC1` was 8.67 µM (active).
